Several values for one entry are separate records, joined by “and”; a condition that tells them apart may be missing. Equal entries are not always repeated. Results filed as inconclusive are left out. Entries that show only a call come without a potency. The source holds several records for some structures; these can differ, active in one and inactive in another. Activity calls are given as the source filed them. Calls come from the whole dose curve; as a rule, active = well fitted curve in the direction sought with a large enough effect in the repeat runs; inconclusive = weak or mixed curves; inactive = no such curve, though single readings can be large; an effect the other way counts as inactive or inconclusive.
Key:
[1] = A CellTox Green Cytotoxicity Assay to monitor cytotoxicity in HEK293 cells - 32 hour (AID 1224881); note: nearly all actives have a fitted effect of over 40% in size; note: potency is the fitted concentration of half-maximal effect
How it was run: (§1)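 Tox21 screen in HEK293: membrane-impermeant cyanine dye fluoresces on binding dead-cell DNA; compound pinned 5 h post-seeding, plates held at 37 C, signal read repeatedly through 40 h.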

[2] = A CellTox Green Cytotoxicity Assay to monitor cytotoxicity in HepG2 cells - 0 hour (AID 1224882); note: nearly all actives have a fitted effect of over 35% in size
How it was run: (§2)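 Measurements at 0, 8, 16, 24, 32 and 40 h of treatment captured CellTox Green fluorescence in HepG2 cells that had been co-plated with reagent and preincubated 5 h at 37 C/5% CO2.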

[3] = A CellTox Green Cytotoxicity Assay to monitor cytotoxicity in HepG2 cells - 32 hour (AID 1224883); note: nearly all actives have a fitted effect of over 50% in size; note: potency is the fitted concentration of half-maximal effect
How it was run: as §2

[4] = A CellTox Green Cytotoxicity Assay to monitor cytotoxicity in HEK293 cells - 8 hour (AID 1224884); note: nearly all actives have a fitted effect of over 35% in size; note: potency is the fitted concentration of half-maximal effect
How it was run: as §1

[5] = qHTS RealTime-Glo MT Cell Viability Assay in HepG2 cells - 16 hour (AID 1224885); note: nearly all actives have a fitted effect of over 50% in size
How it was run: (§3)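 Real-time, nonlytic viability: 600 HepG2 cells/well mixed with NanoLuc enzyme plus prosubstrate; 5 h settle, compound (DMSO) added by pintool; luminescence monitored over 40 h at 37 C.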

[6] = qHTS RealTime-Glo MT Cell Viability Assay in HEK293 cells - 24 hour (AID 1224886); note: nearly all actives have a fitted effect of over 50% in size; note: potency is the fitted concentration of half-maximal effect
How it was run: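 Cells + reagent dispensed (600 cells/well, HEK293) → 5 h at 37 C/5% CO2 → 23 nL compound in DMSO pinned → 40 h at 37 C → luminescence read at 0, 8, 16, 24, 32, 40 h.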

[7] = qHTS RealTime-Glo MT Cell Viability Assay in HEK293 cells - 8 hour (AID 1224887); note: nearly all actives have a fitted effect of over 50% in size; note: potency is the fitted concentration of half-maximal effect
How it was run: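 HEK293 + NanoLuc + prosubstrate, 600 cells/well; 5 h, 37 C/5% CO2; compound 23 nL in DMSO by pintool; 37 C; luminescence read at 0, 8, 16, 24, 32 and 40 h time points.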

[8] = A CellTox Green Cytotoxicity Assay to monitor cytotoxicity in HEK293 cells - 16 hour (AID 1224888); note: nearly all actives have a fitted effect of over 35% in size
How it was run: as §1

[9] = qHTS RealTime-Glo MT Cell Viability Assay in HepG2 cells - 0 hour (AID 1224889); note: nearly all actives have a fitted effect of over 50% in size
How it was run: as §3

[10] = A CellTox Green Cytotoxicity Assay to monitor cytotoxicity in HepG2 cells - 8 hour (AID 1224890); note: nearly all actives have a fitted effect of over 45% in size; note: potency is the fitted concentration of half-maximal effect
How it was run: as §2

Compound | Potency [1] | Potency [2] | Potency [3] | Potency [4] | Potency [5] | Potency [6] | Potency [7] | Potency [8] | Potency [9] | Potency [10] | cytotoxicity increase [1]
CCOC(=O)CC(=O)OCC | inactive | inactive | inactive | inactive | inactive | inactive | inactive | inactive | inactive | inactive | –
O=c1c(O)c(-c2ccc(O)c(O)c2)oc2cc(O)cc(O)c12 | inactive | inactive | inactive | inactive | inactive | inactive | inactive | inactive | – | inactive | –
N[C@@H](Cc1cc(I)c(Oc2ccc(O)c(I)c2)c(I)c1)C(=O)O | inactive | inactive | inactive | inactive | inactive | inactive | inactive | inactive | inactive | inactive | –
COc1c2ccoc2cc2oc(=O)ccc12 | inactive | inactive | inactive | inactive | inactive | inactive | inactive | – | inactive | inactive | –
Nc1nc(N)c2nc(-c3ccccc3)c(N)nc2n1 | inactive | inactive | – | inactive | inactive | inactive | inactive | inactive | inactive | inactive | –
CC(C)c1ccc(C(C)C)cc1 | inactive | inactive | inactive | inactive | inactive | inactive | inactive | inactive | inactive | inactive | –
Cc1nnc(NS(=O)(=O)c2ccc(N)cc2)s1 | inactive | inactive | – | inactive | inactive | inactive | inactive | inactive | inactive | inactive | –
Cc1ncc(CO)c(CO)c1O | inactive | inactive | – | inactive | inactive | inactive | inactive | inactive | inactive | inactive | –
OB(O)O | inactive | inactive | inactive | inactive | inactive | inactive | inactive | inactive | inactive | inactive | –
CCCCCCCC(=O)O | inactive | inactive | inactive | inactive | inactive | inactive | inactive | – | inactive | inactive | –
NC(=O)c1ncn([C@@H]2O[C@H](CO)[C@@H](O)[C@H]2O)n1 | inactive | inactive | inactive | inactive | inactive | inactive | inactive | – | inactive | inactive | –
CC(C)(CO)CO | inactive | inactive | inactive | inactive | inactive | inactive | inactive | inactive | inactive | inactive | –
CC(=O)OCCC(C)C | inactive | inactive | inactive | inactive | inactive | inactive | inactive | – | inactive | inactive | –
CC(C)(C)NC[C@H](O)COc1nsnc1N1CCOCC1 | inactive | inactive | inactive | inactive | inactive | inactive | inactive | inactive | inactive | inactive | –
COc1ccc(N)c(OC)c1 | inactive | inactive | inactive | inactive | inactive | inactive | inactive | inactive | inactive | inactive | –
CC(O)CNCC(C)O (configuration not stated) | inactive | inactive | inactive | inactive | inactive | inactive | inactive | inactive | inactive | inactive | –
OC[C@H]1O[C@@H](Oc2ccc(O)cc2)[C@H](O)[C@@H](O)[C@@H]1O | inactive | inactive | inactive | inactive | inactive | inactive | inactive | – | inactive | inactive | –
Cc1cc(CC(=O)O)n(C)c1C(=O)c1ccc(Cl)cc1 | inactive | inactive | – | inactive | inactive | inactive | inactive | inactive | inactive | inactive | –
CC(=O)CC(=O)N(C)C | inactive | inactive | inactive | inactive | inactive | inactive | inactive | – | inactive | inactive | –
NCCNCCNCCN | inactive | inactive | inactive | inactive | inactive | inactive | inactive | inactive | inactive | inactive | –
CC[N+](CC)(CC(=O)Nc1c(C)cccc1C)Cc1ccccc1 | inactive | inactive | inactive | inactive | inactive | inactive | inactive | inactive | inactive | inactive | –
OCc1ccc(Cl)cc1Cl | inactive | inactive | inactive | inactive | inactive | inactive | inactive | – | inactive | inactive | –
CCCCCCC(=O)O | inactive | inactive | inactive | inactive | inactive | inactive | inactive | – | inactive | inactive | –
CN1Cc2c(N)cccc2C(c2ccccc2)C1 (configuration not stated) | inactive | inactive | inactive | inactive | inactive | inactive | inactive | inactive | inactive | inactive | –
COc1ccccc1[N+](=O)[O-] | inactive | inactive | inactive | inactive | inactive | inactive | inactive | – | inactive | inactive | –
Cc1ccc([N+](=O)[O-])cc1N | inactive | inactive | inactive | inactive | inactive | inactive | inactive | – | inactive | inactive | –
CCCCCCCCC(=O)O | inactive | inactive | inactive | inactive | inactive | inactive | inactive | – | inactive | inactive | –

Compound | Potency [1] | Potency [2] | Potency [3] | Potency [4] | Potency [5] | Potency [6] | Potency [7] | Potency [8] | Potency [9] | Potency [10] | cytotoxicity increase [1]
O=Cc1ccc(CO)o1 | inactive | inactive | inactive | inactive | inactive | inactive | inactive | – | inactive | inactive | –
COC(=O)/C=C\C(=O)OC | inactive | inactive | inactive | inactive | inactive | inactive | inactive | – | inactive | inactive | –
O=C(Cl)c1ccc(C(=O)Cl)cc1 | inactive | inactive | inactive | inactive | inactive | inactive | inactive | inactive | inactive | inactive | –
CC1(C)[C@@H](O[C@H]2O[C@H](C(=O)O)[C@@H](O)[C@H](O)[C@H]2O[C@@H]2O[C@H](C(=O)O)[C@@H](O)[C@H](O)[C@H]2O)CC[C@]2(C)[C@H]3C(=O)C=C4[C@@H]5C[C@@](C)(C(=O)O)CC[C@]5(C)CC[C@@]4(C)[C@]3(C)CC[C@@H]12 | inactive | inactive | inactive | inactive | inactive | inactive | inactive | inactive | – | inactive | –
C=CC(C)(C)C | inactive | inactive | inactive | inactive | inactive | inactive | inactive | inactive | inactive | inactive | –
COCN(COC)c1nc(N(COC)COC)nc(N(COC)COC)n1 | inactive | inactive | – | inactive | inactive | inactive | inactive | inactive | inactive | inactive | –
CC(CN1c2ccccc2Sc2ccccc21)N(C)C (configuration not stated) | 54.9 µM (active) and inactive | inactive | 55.5 µM (active) and 49 µM (active) and 23.9 µM (active) | inactive | inactive | 39.3 µM (active) and 43.6 µM (active) | 24.8 µM (active) | – | inactive | inactive and 54.9 µM (active) | –
Cc1ccc(C)c(S(=O)(=O)O)c1 | inactive | inactive | inactive | inactive | inactive | inactive | inactive | inactive | inactive | inactive | –
c1cnc2c(c1)ccc1cccnc12 | inactive | inactive | inactive | inactive | inactive | 3.5 µM (active) and 8.71 µM (active) and 9.77 µM (active) | inactive | – | inactive | inactive | –
C[Si](C)(C)N[Si](C)(C)C | inactive | inactive | inactive | inactive | inactive | inactive | inactive | inactive | inactive | inactive | –
OC1CCCCC1 | inactive | inactive | – | inactive | inactive | inactive | inactive | inactive | inactive | inactive | –
CCCCCCCCCCCCCC(=O)O | – | inactive | inactive | inactive | inactive | inactive | inactive | inactive | inactive | inactive | –
O=C(O)C1=NN(c2ccc(S(=O)(=O)O)cc2)C(=O)C1 | inactive | – | inactive | inactive | inactive | inactive | inactive | inactive | inactive | inactive | –
COc1c(Cl)ccc(Cl)c1C(=O)O | inactive | – | inactive | inactive | inactive | inactive | inactive | inactive | inactive | inactive | –
CCCCCCCCCCCC(=O)N(C)CC(=O)O | – | – | – | inactive | inactive | inactive | inactive | inactive | inactive | inactive | 0.815% [at 6.97 µM] (inactive)
O=C1OC(=O)c2c(Cl)c(Cl)c(Cl)c(Cl)c21 | inactive | inactive | – | inactive | inactive | inactive | inactive | inactive | inactive | inactive | –
N#CCC(=O)O | inactive | – | – | inactive | inactive | inactive | inactive | inactive | inactive | inactive | –
Cc1ccccc1C=O | inactive | inactive | – | inactive | inactive | inactive | inactive | – | inactive | inactive | –
Cc1cc(C)c(O)c(C)c1 | inactive | – | inactive | inactive | inactive | inactive | inactive | – | inactive | inactive | –
CC(=O)c1nccs1 | inactive | – | – | inactive | inactive | inactive | inactive | inactive | inactive | inactive | –
COc1ccc([C@@H]2CC(=O)c3c(O)cc(O[C@@H]4O[C@H](CO[C@@H]5O[C@@H](C)[C@H](O)[C@@H](O)[C@H]5O)[C@@H](O)[C@H](O)[C@H]4O)cc3O2)cc1OC | inactive | inactive | – | inactive | inactive | inactive | inactive | – | inactive | inactive | –
Nc1cccc(C(F)(F)F)c1 | inactive | inactive | – | 40.1 µM (active) and inactive | inactive | inactive | inactive | inactive | inactive | inactive | –
O=C(O)Cc1c[nH]c2ccccc12 | inactive | – | – | inactive | inactive | inactive | inactive | – | inactive | inactive | –
Clc1cccc(Cl)c1NC1=NCCN1 | inactive | – | – | inactive | inactive | inactive | inactive | inactive | inactive | inactive | –
CCCCCNCCCCC | inactive | – | inactive | inactive | inactive | inactive | inactive | – | inactive | inactive | –
CC(=O)C(C)C | inactive | – | inactive | inactive | inactive | inactive | inactive | inactive | inactive | inactive | –
